This note sets out measurements from PubChem BioAssay AID2707 (National Center for Advancing Translational Sciences (NCATS), 2010).

The other results are listed elsewhere or left out. The source made the active and inactive calls.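 The calls were made as follows: active = potency below 100 µM; inconclusive = dose-dependent response but potency above 100 µM; inactive = the rest.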

Sequence of 4'-phosphopantetheinyl transferase ffp (Bacillus subtilis) (Q9F4F7 whole entry, looked up): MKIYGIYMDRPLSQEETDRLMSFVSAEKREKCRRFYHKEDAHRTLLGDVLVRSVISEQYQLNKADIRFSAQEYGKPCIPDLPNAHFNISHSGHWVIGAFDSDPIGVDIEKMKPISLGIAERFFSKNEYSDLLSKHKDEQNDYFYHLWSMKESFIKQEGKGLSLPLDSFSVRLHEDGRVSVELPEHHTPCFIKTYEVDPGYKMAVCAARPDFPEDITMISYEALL

The target in the test is 4'-phosphopantetheinyl transferase ffp (Bacillus subtilis) (UniProt Q9F4F7). The test is described as follows: Gel-Based Assay for Inhibitors of Bacillus subtilis Sfp phosphopantetheinyl transferase (PPTase). The conditions noted are these: purified Sfp, gel-based phosphopantetheinylation read-out. The text has this:
The covalent attachment of a phosphopantetheinyl (4'-PP) arm to a variety of synthases and other proteins is a key posttranslational protein modification. The 4'-PP is installed on the proteins post-translationally from coenzyme A (CoA) on a conserved serine residue by action of phosphopantetheinyl transferase (PPTase) enzymes. Phosphopantetheinylation is essential for synthase activity, and removal of the PPTase gene precludes natural product synthesis in microorganisms, or in the case of fatty acid biosynthesis, renders the organism unviable. PPTase enzymes belong to a distinct structural superfamily. Within bacteria, these enzymes are grouped into two classes based upon primary structure, the AcpS-Type and Sfp-Type PPTases. […]
In this assay, compounds were evaluated by monitoring of fluorescence transfer to whole carrier protein substrates via polyacrylamide gel electrophoresis. […]
A DMSO solution of confirmed hits (0.5 microL) was added to a 1.33X enzyme solution (15 microL, containing 26.6 nM Sfp, 66 mM HEPES, 13.3 mM MgCl2, 0.0133% NP-40, 0.133% BSA, pH 7.6). […] Following the run, gels were imaged with a Chemi-Doc Plus imager (Bio-Rad, Hercules, CA) and band intensity quantified using the ImageJ software package. […]
With `Cc1nn2c(c1-c1ccccc1)N=C(c1ccco1)CC2c1ccccc1` (configuration not stated), the result was inactive.

Consider `CCCOC(=O)Nc1sc2c(c1C(=O)OCC)CCC2`, for which the result was inactive.
